This is an account of results in the supplement of paper PMC11172423.

SMILES strings stand for the structures. Values without a mark were called inactive.

In experiment [1] the test system is Falciformispora senegalensis CBS197.79. The experiment in a line: growth relative to untreated control; higher = less inhibition, active = 20 or less. The procedure, abridged: (§1)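 Growth was expressed as metabolic activity relative to the untreated growth control, with both corrected using a blank of medium plus dye. Hyphal fragments of M. mycetomatis MM55 or F. senegalensis CBS197.79 were suspended to 68–72% transmission at 660 nm in colourless RPMI 1640 containing L-glutamine and MOPS. In 96-well plates they were exposed to compound at 100 or 25 µM for 7 days at 37 °C, and viability was read with MTS (2 h, 490 nm) or resazurin (600 nm).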

Experiment [2] deals with Madurella mycetomatis MM55. The description is as above. The procedure, abridged: as §1

On to `CCCCCOc1ccc(-c2ccc(-c3ccc(C(=O)N[C@H]4C[C@@H](O)[C@@H](O)NC(=O)[C@@H]5[C@@H](O)[C@@H](C)CN5C(=O)[C@H]([C@@H](C)O)NC(=O)[C@H]([C@H](O)[C@@H](O)c5ccc(O)cc5)NC(=O)[C@@H]5C[C@@H](O)CN5C(=O)[C@H]([C@@H](C)O)NC4=O)cc3)cc2)cc1`, for which the growth is 84.5% in experiment [1] (25 µM) and 67.5% in experiment [1] (100 µM).
With `COc1ccc(-c2cc3ncnc(N4CCN(CCN5CCCC5)CC4)c3s2)cc1`, the growth in experiment [1] (25 µM) is 7.35% (active); in experiment [1] (100 µM) it was 14.9% (active).
The like results for `CC(C)(C)c1nc(-c2cccc(NS(=O)(=O)c3c(F)cccc3F)c2F)c(-c2ccnc(N)n2)s1` were, in that order, 101% and 104%.
For `CN1CCC(N2CCC(NC(=O)c3cc4c(F)cccc4s3)CC2)CC1`, the growth in experiment [1] (25 µM) is 91.4%; in experiment [1] (100 µM), 15.5% (active).
Consider `Nc1nc(S)c2[nH]cnc2n1`, for which the growth in experiment [1] (25 µM) is 106%; in experiment [1] (100 µM), 103%.
`Oc1ccccc1CCNC1CCc2ccc(F)cc21` (stereo unspecified): the growth in experiment [1] (25 µM) is 107%; in experiment [1] (100 µM), 115%.
For `Cn1c(O)nnc1Cn1ccc(C(F)(F)F)c(Oc2cc(Cl)cc(C#N)c2)c1=O` the same measures were 106% and 106%.
For `CCS(=O)(=O)N1CC(CC#N)(n2cc(-c3ncnc4[nH]ccc34)cn2)C1` the same measures were 102% and 104%.
With `NC(=O)N1CCC(CC(=O)N2CCC([C@H]3c4ncc(Br)cc4CCc4cc(Cl)cc(Br)c43)CC2)CC1`, the growth is 105% in experiment [1] (25 µM) and 101% in experiment [1] (100 µM).
`Cc1cccc(C=NNc2cc(N3CCOCC3)nc(OCCc3ccccn3)n2)c1`: the growth in experiment [1] (25 µM) was 82.1%; in experiment [1] (100 µM), 101%.
The like results for `COC(=O)N[C@H](C(=O)N1CCC[C@H]1c1ncc(-c2ccc(-c3ccc(-c4cnc([C@@H]5CCCN5C(=O)[C@@H](NC(=O)OC)C(C)C)[nH]4)cc3)cc2)[nH]1)C(C)C` were, in that order, 114% and 99.8%.
For `CC(C)(C)Nc1ncc2nc(Nc3cc(Cl)cc(C(F)(F)F)c3)n([C@H]3C[C@H](N)C3)c2n1` the same measures were 50.9% and 11.3% (active).
For `CC(C)C(=O)OCC(=O)[C@@]12OC(C3CCCCC3)O[C@@H]1C[C@H]1[C@@H]3CCC4=CC(=O)C=C[C@]4(C)[C@H]3[C@@H](O)C[C@@]12C` (stereo partly specified) the same measures were 109% and 105%.
With `CCO[C@@H]1[C@@H](OC)[C@H](C)O[C@@H](O[C@@H]2C[C@H]3CC[C@@H]4[C@@H](C=C5C(=O)[C@H](C)[C@@H](O[C@H]6CC[C@H](N(C)C)[C@@H](C)O6)CCC[C@H](CC)OC(=O)C[C@H]54)[C@@H]3C2)[C@@H]1OC`, the growth in experiment [1] (25 µM) is 96.5%; in experiment [1] (100 µM), 85.7%.
In the case of `O=C(NCc1ccco1)c1ccc2[nH]c(COc3ccc(C45CC6CC(CC(C6)C4)C5)cc3)nc2c1`, the results for the growth in experiment [1] (25 µM) and in experiment [1] (100 µM) were 97.5% and 84.5%, respectively.
Consider `CC(C)Nc1ncc2nc(Nc3cc(F)cc(Cl)c3)n(C3CCNCC3)c2n1`, for which the growth is 101% in experiment [1] (25 µM) and 99.6% in experiment [1] (100 µM).
For the compound `O=C(OI(OC(=O)C(F)(F)F)c1ccccc1)C(F)(F)F`, the results for the growth in experiment [1] (25 µM) and in experiment [1] (100 µM) were 97.9% and 93%, respectively.
Turning to `NC(=O)c1nc(F)cnc1O`, the growth was 114% in experiment [1] (25 µM) and 102% in experiment [1] (100 µM).
The like results for `O=C(NCCN1CCCC1)c1ccc(Nc2nccc(-c3ccc(Cl)cc3)n2)cc1` were, in that order, 83.6% and 7.34% (active).
For `CN1CCC[C@@H]1CCO[C@](C)(c1ccccc1)c1ccc(Cl)cc1` the same measures were 17.9% (active) and 13.7% (active).
For `FC(F)(F)c1ccnc(Nc2cn3cc(-c4ccc(N5CCOCC5)nc4)ccc3n2)n1` the same measures were 91.1% and 92.1%.
Regarding `CC(C)Oc1ccc(-c2nc(-c3cccc4c3CC[C@@H]4NCCO)no2)cc1C#N`, the growth in experiment [1] (25 µM) was 9.29% (active); in experiment [1] (100 µM), 6.46% (active).
In the case of `O=C(CCCN1CCC(O)(c2ccc(Cl)cc2)CC1)c1ccc(F)cc1`, the results for the growth in experiment [1] (25 µM) and in experiment [1] (100 µM) were 103% and 14.2% (active), respectively.
Consider `Cc1cccc(Nc2nccc(-c3cccc(C#N)c3)n2)c1`, for which the growth is 80.6% in experiment [1] (25 µM) and 89.8% in experiment [1] (100 µM).
For `Nc1nc(NC2CC2)c2ncn([C@H]3C=C[C@@H](CO)C3)c2n1` the same measures were 94.3% and 107%.
The like results for `Cc1nn(C2CCS(=O)(=O)C2)c(C)c1C1Nc2ccccc2C(=O)N1Cc1ccc2c(c1)OCO2` (stereo unspecified) were, in that order, 84.3% and 93.6%.
For `CC(=O)Oc1ccccc1C(=O)Nc1ncc([N+](=O)[O-])s1` the same measures were 97.4% and 104%.
As for `O=C(NCCCNc1nc(Nc2ccc(N3CCOCC3)cc2)ncc1C1CC1)C1CCC1`, the growth is 93.4% in experiment [1] (25 µM) and 95% in experiment [1] (100 µM).
For `COc1ccc2cc1Oc1ccc(cc1)C[C@H]1c3cc(c(OC)cc3CCN1C)Oc1c(O)c(OC)cc3c1[C@@H](C2)N(C)CC3` the same measures were 100% and 19.7% (active).
Consider `O=c1[nH]c2ccccc2n1CCCN1CCN(C(c2ccccc2)c2ccccc2)CC1`, for which the results for the growth in experiment [1] (25 µM) and in experiment [1] (100 µM) were 103% and 28.7%, respectively.
The like results for `CN(C)C1CC(NC(=O)c2ccc(Nc3nccc(-c4ccc(Cl)c(C(F)(F)F)c4)n3)cc2)C1` (stereo unspecified) were, in that order, 96.6% and 102%.
As for `C[C@@H](C1CCCCC1)n1c(-c2cc3c(cc2Br)OCO3)nc2cc(C(=O)Nc3ccc(C#N)cc3)ccc21`, the growth is 106% in experiment [1] (25 µM) and 102% in experiment [1] (100 µM).
For `CC[C@H](C)[C@H]1O[C@]2(CC[C@@H]1C)C[C@@H]1C[C@@H](C/C=C(\C)[C@@H](O[C@H]3C[C@H](OC)[C@@H](O[C@H]4C[C@H](OC)[C@@H](O)[C@H](C)O4)[C@H](C)O3)[C@@H](C)/C=C/C=C3\CO[C@@H]4[C@H](O)C(C)=C[C@@H](C(=O)O1)[C@]34O)O2` [listing 1 of 2 here] the same measures were 93.9% and 106%.
`COc1ccc(-n2nc(C(N)=O)c3c2C(=O)N(c2ccc(N4CCCCC4=O)cc2)CC3)cc1`: the growth was 104% in experiment [1] (25 µM) and 91.6% in experiment [1] (100 µM).
For `CCN(CCO)CCCC(C)Nc1ccnc2cc(Cl)ccc12` (stereo unspecified) the same measures were 109% and 105%.
On to `COc1c(C)c2c(c(O)c1C/C=C(\C)CCC(=O)O)C(=O)OC2`, for which the growth in experiment [1] (25 µM) was 102%; in experiment [1] (100 µM), 107%.
Consider `C=CC(C)(C)C1=C(O)C(=O)c2ccccc2C1=O`, for which the growth is 103% in experiment [1] (25 µM), 101% in experiment [1] (100 µM), 98.8% in experiment [2] (25 µM) and 164% in experiment [2] (100 µM).
Turning to `C[C@H](NC(=O)c1cc2nc(C(F)(F)F)ccc2[nH]1)c1ccccc1`, the growth in experiment [1] (25 µM) is 88.2%; in experiment [1] (100 µM) it was 95.9%.
Consider `FC(F)(F)c1ccc(CNc2ccc(Cc3c[nH]c4ncc(Cl)cc34)cn2)cn1`, for which the growth was 95.7% in experiment [1] (25 µM), 106% in experiment [1] (100 µM), 93.1% in experiment [2] (25 µM) and 95.5% in experiment [2] (100 µM).
For `C=CCNc1nc(NCC=C)nc(N2CCN(C(c3ccc(F)cc3)c3ccc(F)cc3)CC2)n1`, the growth in experiment [1] (25 µM) is 105%; in experiment [1] (100 µM), 91.3%; in experiment [2] (25 µM), 91.8%; in experiment [2] (100 µM), 83.9%.
Take `CCN(CC)CCNC(=O)c1ccc(NC(=O)c2cc3c(C)nn(-c4ccc(Cl)cc4)c3s2)cc1`: the figures for the growth in experiment [1] (25 µM) and in experiment [1] (100 µM) were 58.4% and 61.2%, respectively.
The like results for `CC(C)c1nc(CN(C)C(=O)N[C@H](C(=O)N[C@@H](Cc2ccccc2)C[C@H](O)[C@H](Cc2ccccc2)NC(=O)OCc2cncs2)C(C)C)cs1` were, in that order, 101% and 104%.
Regarding `N#Cc1ccc(-c2n[nH]c3ccc(-c4n[nH]c(CC(F)(F)F)n4)cc23)cc1`, the values for the growth in experiment [1] (25 µM) and in experiment [1] (100 µM) were 94% and 98.3%, respectively.
For the compound `CC(=O)[C@@]1(O)CC[C@H]2[C@H]3CCC4=CC(=O)CC[C@@]4(C)[C@H]3CC[C@@]21C`, the growth in experiment [1] (25 µM) was 92.2%; in experiment [1] (100 µM) it was 106%; in experiment [2] (25 µM) it was 80.2%; in experiment [2] (100 µM), 83.8%.
For `Cc1ncc([N+](=O)[O-])n1CC(C)O` (stereo unspecified) the same measures were 93.4%, 100%, 120% and 128%.
Consider `Cc1cccc2c1N(C(=O)c1cc(Br)nn1-c1ncccc1Cl)CN(C(C)C)C2=O`, for which the growth in experiment [1] (25 µM) was 94%; in experiment [1] (100 µM), 93.3%.
For the compound `CN[C@@H]1[C@H](O)[C@H](NC)[C@H]2O[C@@]3(O)C(=O)C[C@@H](C)O[C@H]3O[C@@H]2[C@H]1O`, the results for the growth in experiment [1] (25 µM) and in experiment [1] (100 µM) were 105% and 102%, respectively.
Turning to `NC1(c2ccc(-c3nc4ccn5c(O)nnc5c4cc3-c3ccccc3)cc2)CCC1`, the growth in experiment [1] (25 µM) is 104%; in experiment [1] (100 µM) it was 14% (active); in experiment [2] (25 µM), 79.3%; in experiment [2] (100 µM), 3.13% (active).
As for `O=C(Nc1cccc(-c2cc3nc(Nc4ccc(N5CCOCC5)cc4)ncc3[nH]2)c1)C1CC1`, the growth is 89.7% in experiment [1] (25 µM) and 85.2% in experiment [1] (100 µM).
Turning to `COc1ccc(-c2ccc3c(-c4ccc(F)cc4)cnc(N)c3c2)cn1`, the growth was 94.3% in experiment [1] (25 µM) and 75.2% in experiment [1] (100 µM).
`COCC[C@H](NC(=O)c1cc2ccc(C(F)(F)F)cc2[nH]1)c1ccccc1`: the growth was 95.1% in experiment [1] (25 µM) and 92.9% in experiment [1] (100 µM).
The like results for `Cc1c(O)cccc1C(=O)N[C@@H](CSc1ccccc1)[C@H](O)CN1C[C@H]2CCCC[C@H]2C[C@H]1C(=O)NC(C)(C)C` were, in that order, 107% and 105%.
Turning to `OC[C@H]1NC[C@H](O)[C@@H](O)[C@H]1O`, the growth in experiment [1] (25 µM) was 94.7%; in experiment [1] (100 µM), 100%; in experiment [2] (25 µM), 101%; in experiment [2] (100 µM), 91.1%.
Turning to `OC1(CN2CCC(Oc3cccc(C(F)(F)F)c3)CC2)CCNC1` (stereo unspecified), the growth in experiment [1] (25 µM) was 98.5%; in experiment [1] (100 µM), 19.1% (active); in experiment [2] (25 µM) it was 5.37% (active); in experiment [2] (100 µM), 12.9% (active).
Regarding `CC[C@H](C)[C@H]1O[C@]2(CC[C@@H]1C)C[C@@H]1C[C@@H](C/C=C(\C)[C@@H](O[C@H]3C[C@H](OC)[C@@H](O[C@H]4C[C@H](OC)[C@@H](O)[C@H](C)O4)[C@H](C)O3)[C@@H](C)/C=C/C=C3\CO[C@@H]4[C@H](O)C(C)=C[C@@H](C(=O)O1)[C@]34O)O2` [listing 2 of 2 here], the growth in experiment [1] (25 µM) is 90.2%; in experiment [1] (100 µM) it was 91.2%.
